In PubChem BioAssay (NCI) one finds growth data, which are given here for 40 compounds.

The structures appear in SMILES notation. Values joined by “and” are separate entries in the source; they are usually repeats but may differ in a detail not shown here. Equal entries are not always repeated. About 83,000 compounds went through this panel and 20% of them were active in at least one assay; those are over-represented in the sample as a whole.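 Negative percent growth values reflect cell death: -40 means 40% of the cells present at the start died, and -100 means all died.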 Unmarked numbers belong to inactive results. Active and inactive are the calls of the source. The calls were made as follows: active = growth percent below 10; inactive = the rest.

For this test, the system named is MDA-MB-468 breast. Nature of the test: NCI-60 one-dose screen, 48 h (100 = growth as untreated, 0 = no growth, -100 = all killed). The settings on record: 10 µM unless noted.
With `OC(c1ccccc1)c1ccccn1` (stereo not given), the growth is 103%.

For `COc1cc(-c2nc3sccn3c2-c2ccnc(S(C)(=O)=O)n2)ccc1F`, the growth is 72.3%.

For `S=C(N/N=C/c1ccccn1)Nc1ccccn1`, the growth was -1.71% (active).

Take `CC(C)(C)OC(=O)N1CCCN(CCNc2nccc(-c3c(-c4cccc(O)c4)nc4sccn34)n2)S1(=O)=O`: the growth is 97.3%.

As to `C/C(=C(\c1ccc(O)cc1)c1ccc(OCCN2CCCCCC2)cc1)c1ccc(Cl)cc1`, the growth was -88% (active).

Consider `COc1ccc(/C=C2\CN(C(=O)C(Cl)Cl)C/C(=C\c3ccc(OC)cc3)C2=O)cc1`, for which the growth is -27.5% (active).

In the case of `COc1ccc(-c2nnc(-c3ccc4c(c3)nc(-c3ccncc3)n4C3CCCCC3)o2)cc1`, the growth is 75.2%.

As to `O=C1C(Cl)=C(N=Nc2c(Cl)c(O)c3ccccc3c2O)C(=O)c2ccccc21`, the growth is 66.3%.

Regarding `C/C(=N\NC(=O)c1ccccc1N)c1ccccc1O`, the growth is 15.5%.

Regarding `N=C(N)c1ccc(-c2ccc(-c3ccccc3)o2)cc1`, the growth is -68.6% (active).

For the compound `Cc1ccc(C(=Nc2ccccc2)N=P(c2ccccc2)(c2ccccc2)c2ccccc2)cc1`, the growth was -83% (active).

Consider `COc1cc(-c2nccc3cc4c(cc23)OCO4)cc(OC)c1OC`, for which the growth is -6.2% (active) and 5.32% (active).

Turning to `Nc1ncnc2[nH]c(=O)[nH]c12`, the growth is 97.8%.

Turning to `COc1ccc(-c2nc(/C=C3\SC(=NCc4ccccc4)NC3=O)c3ccccn23)cc1`, the growth is -56.9% (active).

Regarding `COC(=O)/C(CCC=C(C)C)=C1\[C@@H](OC(C)=O)C[C@@]2(C)[C@H]1C/C(=N/O)[C@H]1[C@@]3(C)CC/C(=N\O)[C@@H](C)[C@@H]3CC[C@@]12C`, the growth was 96.8%.

In the case of `CCCCCCCCn1ccc2cc(NC(=O)Cn3cc(CN4CCCC4)nn3)ccc21`, the growth is 16.1%.

With `CC(C)(C)[Si](C)(C)OC1[C@@H](COC(N)=O)O[C@@H](n2cnc3c(N)ncnc32)[C@H]1O[Si](C)(C)C(C)(C)C` (stereo not given in full), the growth is 97.2%.

As for `C=C1C(=O)O[C@H]2[C@H]1CC/C(CNC(=O)CCc1ccc(OC)cc1)=C\CC[C@@]1(C)O[C@@H]21`, the growth was 32.1%.

In the case of `COc1ccc(-c2c(N)n[nH]c2-c2ccc(Cl)cc2O)cc1OC`, the growth was 84.1%.

Take `CC(C)N1CC(=O)N2CSCC2C1=O` (stereo not given): the growth was 92.6%.

Take `CCCCCC(=O)N1c2ccccc2NC2=C(C(=O)CC(c3ccc(OC)c(OC)c3)C2)C1c1ccc(C(F)(F)F)cc1` (stereo not given): the growth is 14.2%.

On to `NCC(=O)NC(CC(=O)O)C(=O)O` (stereo not given), for which the growth is 102%.

With `CCCCCCCCCCOC(=O)c1nn(C(C)=O)c2cc(C)c(C)cc12`, the growth was 111%.

With `COc1ccc(Nc2cnc3cc(NS(=O)(=O)c4ccc(C)cc4)ccc3n2)cc1`, the growth is 46.1%.

For `C[N+]1=C(/C=C/c2ccc(I)cc2)C(C)(C)c2ccccc21`, the growth was 95.3%.

Turning to `COC(=O)c1nc(=S)[nH]c(C(=O)OC)c1C(=O)c1ccc(OC)cc1`, the growth was 94.7%.

For `O=c1[nH]cc(/C=N\Nc2ccccc2)c(=O)[nH]1`, the growth was 90.7%.

As to `COc1ccc(-c2nn(-c3ccccc3)cc2/C=C/C(=O)OCc2cn(-c3ccc(F)c(Cl)c3)nn2)cc1`, the growth is 72.2%.

In the case of `CC(=O)Oc1ccc(/C(=C(\C)c2ccc(Cl)cc2)c2ccc(OCCN3CCCCC3)cc2)cc1`, the growth is -25% (active).

Regarding `COc1ccc(Cn2cc(C#N)c(N)c2C(C)=O)cc1`, the growth is 102%.

With `Cc1cc(N(CCNc2ccnc3cc(Cl)ccc23)Cc2ccc3c(c2)OCO3)nc(N2CCCC2)n1`, the growth is -39.4% (active).

Turning to `O=C1C(Cl)=C(Nc2ccc(O)cc2)C(=O)N1Cc1ccc(Cl)cc1`, the growth was 5.88% (active).

Turning to `N#Cc1c2ncccc2c2nnc3cc(Cl)c(Cl)cc3n12`, the growth is 21.7%.

Turning to `COc1ccc(C/C(C)=C(\c2ccc(O)cc2)c2ccc(OCCCN(C)C)cc2)cc1`, the growth was 86.8%.

On to `COc1ccc(Cn2nc(-c3cc(OC)c(OC)c(OC)c3)c3c2CCc2cnoc2-3)cc1OC`, for which the growth is -12.8% (active).

In the case of `O=c1c2cccc3c(N4CCOCC4)ccc(c32)c2nc3ccccc3n12`, the growth is -63.5% (active).

Consider `O=C(O)C1(Cc2cccc(Nc3nccs3)n2)CCC(Oc2cccc(Cl)c2F)CC1` (stereo not given), for which the growth was 33.4%.

With `CCNC(=S)NN`, the growth was 34.9%.

Regarding `O=C1OC(c2ccc(F)cc2)CC1CN1CCOCC1` (stereo not given), the growth was 95.8%.

Regarding `COc1cccc(/C=C(/C)c2ccc3cccc(OC)c3[o+]2)c1O`, the growth was 95.9%.
